Holding throughout (set-up): scale not given: direction of the effect not stated beside the values
Assay [1] deals with Protein translocase subunit SecA (Escherichia coli (strain K12)) (UniProt P10408). Nature of the assay: Assay to Identify E. coli SecA ATPase Inhibitors. The assay is classed as functional. As to conditions: 30 µM.
For assay [2], the target named is T1, Ubiquitin-activating enzyme e1, putative (Leishmania donovani (strain BPK282A1)) (UniProt E9BSI1).
T1 sequence (whole entry): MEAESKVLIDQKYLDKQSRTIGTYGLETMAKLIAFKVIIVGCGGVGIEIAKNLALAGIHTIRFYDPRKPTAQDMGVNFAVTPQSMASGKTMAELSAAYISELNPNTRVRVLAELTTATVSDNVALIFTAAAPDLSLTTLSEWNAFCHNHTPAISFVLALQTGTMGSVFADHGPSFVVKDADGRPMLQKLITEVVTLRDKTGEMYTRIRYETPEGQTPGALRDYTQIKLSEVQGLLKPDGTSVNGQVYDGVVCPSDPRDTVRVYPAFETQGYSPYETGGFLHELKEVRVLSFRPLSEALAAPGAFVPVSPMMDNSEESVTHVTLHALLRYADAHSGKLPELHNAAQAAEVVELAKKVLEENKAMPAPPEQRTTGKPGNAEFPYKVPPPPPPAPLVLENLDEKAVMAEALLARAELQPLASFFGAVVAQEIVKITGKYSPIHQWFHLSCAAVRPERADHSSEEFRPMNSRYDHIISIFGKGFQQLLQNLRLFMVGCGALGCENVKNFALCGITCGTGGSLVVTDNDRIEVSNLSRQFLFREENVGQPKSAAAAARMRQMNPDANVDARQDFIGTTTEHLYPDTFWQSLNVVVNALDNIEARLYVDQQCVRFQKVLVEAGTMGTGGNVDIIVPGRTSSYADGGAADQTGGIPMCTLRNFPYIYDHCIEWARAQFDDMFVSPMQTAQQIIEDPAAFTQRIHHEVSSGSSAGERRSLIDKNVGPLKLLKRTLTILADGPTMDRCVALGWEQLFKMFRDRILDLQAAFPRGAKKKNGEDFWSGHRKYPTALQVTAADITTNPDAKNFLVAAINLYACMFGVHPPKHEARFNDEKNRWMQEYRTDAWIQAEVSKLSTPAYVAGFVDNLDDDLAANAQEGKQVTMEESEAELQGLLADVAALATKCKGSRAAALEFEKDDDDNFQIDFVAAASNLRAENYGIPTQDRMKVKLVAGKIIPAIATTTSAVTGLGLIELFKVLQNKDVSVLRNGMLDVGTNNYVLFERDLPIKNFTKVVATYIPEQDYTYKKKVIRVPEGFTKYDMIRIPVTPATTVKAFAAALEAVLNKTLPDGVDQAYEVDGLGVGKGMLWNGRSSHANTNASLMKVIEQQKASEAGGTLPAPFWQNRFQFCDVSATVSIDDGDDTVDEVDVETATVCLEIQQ
Nature of the assay: Leishmania donovani Ubiquitin Activating Enzyme (LdE1). The note with it: 30 µM. The assay is classed as functional.

The target in assay [3] is AMP-activated protein kinase, AMPK (Homo sapiens) (UniProt P54646+O43741+P54619+Q9UGJ0+Q9Y478+Q13131+Q9UGI9). Nature of the assay: AMP-dependent Kinase enzyme assay. An in vitro enzyme assay that detects ADP turnover that is directly proportional to AMPK activity. This uses naive AMPK that is activated during the assay with MK-8722. The assay is classed as functional. As to conditions: 30 µM.

Assay [4] has as its target Sialic acid-binding Ig-like lectin 9 (Homo sapiens) (UniProt Q9Y336). Nature of the assay: Hs-Siglec9 ALPHAscreen SOP 20170721. The note with it: 10 µM.
The next assay relates to Trypanosoma cruzi. Nature of the assay: Trypanosoma cruzi phosphomannomutase and mannose-1-phosphate guanylyltransferase assay. The assay is classed as functional. The note with it: 10 µM.
The target of assay [5] is T2, Arginase-2, mitochondrial (Homo sapiens) (UniProt P78540).
T2 sequence (whole entry): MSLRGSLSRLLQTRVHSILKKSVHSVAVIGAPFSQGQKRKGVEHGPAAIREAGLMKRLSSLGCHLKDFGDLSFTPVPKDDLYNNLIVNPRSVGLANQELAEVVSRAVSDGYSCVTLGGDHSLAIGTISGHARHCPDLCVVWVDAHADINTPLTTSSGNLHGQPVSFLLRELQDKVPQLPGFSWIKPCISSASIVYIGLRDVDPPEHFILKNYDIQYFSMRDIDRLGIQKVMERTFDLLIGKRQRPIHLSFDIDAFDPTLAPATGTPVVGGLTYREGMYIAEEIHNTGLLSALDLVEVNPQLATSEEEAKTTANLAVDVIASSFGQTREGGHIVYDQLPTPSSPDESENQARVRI
As to the kind of experiment: in vitro enzyme assay to detect the production of urea directly proportional to the activity of Arginase II. Note: in the data most compounds retested in dose-response had high values. The assay is classed as functional. The note with it: 33.3 µM.

The target of assay [6] is T3, Proteasome subunit beta (Trypanosoma cruzi) (UniProt O96673).
T3 sequence (whole entry): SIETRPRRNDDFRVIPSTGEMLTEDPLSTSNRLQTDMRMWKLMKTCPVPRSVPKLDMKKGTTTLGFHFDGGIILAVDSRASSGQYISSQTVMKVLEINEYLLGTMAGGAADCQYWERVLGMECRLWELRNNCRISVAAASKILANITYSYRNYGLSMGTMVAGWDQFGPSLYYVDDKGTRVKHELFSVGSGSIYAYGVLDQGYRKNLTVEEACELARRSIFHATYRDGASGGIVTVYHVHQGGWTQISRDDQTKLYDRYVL
As to the kind of experiment: Trypanosoma cruzi proteasome chymotrypsin-like activity (TcProtChymo) assay. Note: in the data most compounds retested in dose-response had high values. The assay is classed as functional. As to conditions: 9.37 µM.

The species entered for another assay is Homo sapiens. As to the kind of experiment: To identify inhibition of the IFN signalling (Jak-Stat) pathway via expression of an eGFP reporter gene under the control of an IFN-stimulated response element (ISRE) containing MxA promoter. The assay is classed as functional. The note with it: 30 µM. For orientation: In a reporter assay the amount or activity of a reporter protein is the signal.

In assay [7] the target is T4, Tyrosyl-tRNA synthetase, putative (Trypanosoma cruzi (strain CL Brener)) (UniProt Q4DSP6).
T4 sequence (whole entry): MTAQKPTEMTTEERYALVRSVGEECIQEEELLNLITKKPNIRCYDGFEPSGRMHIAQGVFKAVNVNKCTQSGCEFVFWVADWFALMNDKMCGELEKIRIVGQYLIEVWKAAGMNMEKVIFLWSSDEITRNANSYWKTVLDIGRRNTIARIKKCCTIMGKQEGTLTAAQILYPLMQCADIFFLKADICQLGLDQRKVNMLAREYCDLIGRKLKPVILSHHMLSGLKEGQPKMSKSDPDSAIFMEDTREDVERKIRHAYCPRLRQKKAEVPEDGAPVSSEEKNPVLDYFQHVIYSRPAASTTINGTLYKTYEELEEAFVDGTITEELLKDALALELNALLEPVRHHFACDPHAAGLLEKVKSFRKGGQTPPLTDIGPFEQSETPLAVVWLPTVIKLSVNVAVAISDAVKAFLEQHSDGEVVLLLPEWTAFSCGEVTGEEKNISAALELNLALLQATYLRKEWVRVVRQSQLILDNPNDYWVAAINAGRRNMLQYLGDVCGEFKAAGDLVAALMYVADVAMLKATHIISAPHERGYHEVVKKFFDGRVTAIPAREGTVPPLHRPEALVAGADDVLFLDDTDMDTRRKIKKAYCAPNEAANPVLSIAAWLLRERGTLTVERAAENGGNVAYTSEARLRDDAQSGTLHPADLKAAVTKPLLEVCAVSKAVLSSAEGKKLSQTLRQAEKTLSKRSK
Nature of the assay: Trypanosoma cruzi tyrosyl tRNA synthetase (TcYRS) _High Tyrosine SOP. Note: in the data most compounds retested in dose-response had high values. The assay is classed as functional. The note with it: 30 µM.

For assay [8], the target named is T4, Tyrosyl-tRNA synthetase, putative (Trypanosoma cruzi (strain CL Brener)). Nature of the assay: Trypanosoma cruzi tyrosyl tRNA synthetase (TcYRS) SOP. The assay is classed as functional. As to conditions: 30 µM.
Assay [9] concerns the target Chromo domain-containing protein 1 (Saccharomyces cerevisiae (strain ATCC 204508 / S288c) (Baker's yeast)) (UniProt P32657). As to the kind of experiment: ScCHD-1 Enzyme Inhibition Assay. Note: in the data most compounds retested in dose-response had high values. The assay is classed as functional. The note with it: 30 µM.

Molecules are shown by their SMILES. For some of these results: Results with a measured potency or affinity are listed apart.

Eleven compounds from ChEMBL document CHEMBL3988442, “University of Dundee, Small-Polar-MMV Screening Library” (2021) can be followed below.

Sequence of Protein translocase subunit SecA (Escherichia coli (strain K12)) (P10408 whole entry): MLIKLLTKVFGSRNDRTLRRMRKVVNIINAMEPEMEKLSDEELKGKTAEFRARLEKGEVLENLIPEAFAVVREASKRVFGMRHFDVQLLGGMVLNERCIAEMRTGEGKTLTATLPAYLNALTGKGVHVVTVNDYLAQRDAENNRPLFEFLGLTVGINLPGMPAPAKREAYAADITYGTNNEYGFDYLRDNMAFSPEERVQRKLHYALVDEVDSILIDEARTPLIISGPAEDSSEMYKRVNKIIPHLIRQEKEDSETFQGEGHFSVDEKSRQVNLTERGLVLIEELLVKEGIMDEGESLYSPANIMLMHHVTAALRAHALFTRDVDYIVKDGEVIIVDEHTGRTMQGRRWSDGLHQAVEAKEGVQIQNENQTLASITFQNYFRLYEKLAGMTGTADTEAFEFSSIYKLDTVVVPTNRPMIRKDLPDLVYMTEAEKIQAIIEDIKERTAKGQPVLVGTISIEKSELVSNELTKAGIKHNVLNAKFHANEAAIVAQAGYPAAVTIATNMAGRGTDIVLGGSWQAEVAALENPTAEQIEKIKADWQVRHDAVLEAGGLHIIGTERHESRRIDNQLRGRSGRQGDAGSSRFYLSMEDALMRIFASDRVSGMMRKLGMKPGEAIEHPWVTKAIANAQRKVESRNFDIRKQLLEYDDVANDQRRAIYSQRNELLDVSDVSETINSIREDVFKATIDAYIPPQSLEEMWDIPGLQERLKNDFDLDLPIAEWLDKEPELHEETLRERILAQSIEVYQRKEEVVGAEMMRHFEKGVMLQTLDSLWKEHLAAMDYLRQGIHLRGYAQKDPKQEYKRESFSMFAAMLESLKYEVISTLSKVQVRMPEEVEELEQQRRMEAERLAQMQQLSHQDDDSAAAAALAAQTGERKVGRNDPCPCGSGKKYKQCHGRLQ
Sequence of Sialic acid-binding Ig-like lectin 9 (Homo sapiens) (Q9Y336 whole entry): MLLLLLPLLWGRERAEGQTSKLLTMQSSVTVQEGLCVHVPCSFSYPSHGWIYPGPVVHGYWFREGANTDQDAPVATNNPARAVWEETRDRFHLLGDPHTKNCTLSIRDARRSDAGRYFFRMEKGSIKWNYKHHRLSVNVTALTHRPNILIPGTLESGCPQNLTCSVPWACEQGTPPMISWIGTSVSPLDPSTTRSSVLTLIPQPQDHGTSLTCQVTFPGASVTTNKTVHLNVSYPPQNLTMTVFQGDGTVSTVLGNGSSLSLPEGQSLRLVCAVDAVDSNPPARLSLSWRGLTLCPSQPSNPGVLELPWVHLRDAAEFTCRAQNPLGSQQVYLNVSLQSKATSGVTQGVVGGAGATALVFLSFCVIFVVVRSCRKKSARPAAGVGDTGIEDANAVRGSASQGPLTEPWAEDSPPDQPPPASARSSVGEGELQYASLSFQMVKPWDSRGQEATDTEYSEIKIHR
Sequence of Chromo domain-containing protein 1 (Saccharomyces cerevisiae (strain ATCC 204508 / S288c) (Baker's yeast)) (P32657 whole entry, the tested form may be a part): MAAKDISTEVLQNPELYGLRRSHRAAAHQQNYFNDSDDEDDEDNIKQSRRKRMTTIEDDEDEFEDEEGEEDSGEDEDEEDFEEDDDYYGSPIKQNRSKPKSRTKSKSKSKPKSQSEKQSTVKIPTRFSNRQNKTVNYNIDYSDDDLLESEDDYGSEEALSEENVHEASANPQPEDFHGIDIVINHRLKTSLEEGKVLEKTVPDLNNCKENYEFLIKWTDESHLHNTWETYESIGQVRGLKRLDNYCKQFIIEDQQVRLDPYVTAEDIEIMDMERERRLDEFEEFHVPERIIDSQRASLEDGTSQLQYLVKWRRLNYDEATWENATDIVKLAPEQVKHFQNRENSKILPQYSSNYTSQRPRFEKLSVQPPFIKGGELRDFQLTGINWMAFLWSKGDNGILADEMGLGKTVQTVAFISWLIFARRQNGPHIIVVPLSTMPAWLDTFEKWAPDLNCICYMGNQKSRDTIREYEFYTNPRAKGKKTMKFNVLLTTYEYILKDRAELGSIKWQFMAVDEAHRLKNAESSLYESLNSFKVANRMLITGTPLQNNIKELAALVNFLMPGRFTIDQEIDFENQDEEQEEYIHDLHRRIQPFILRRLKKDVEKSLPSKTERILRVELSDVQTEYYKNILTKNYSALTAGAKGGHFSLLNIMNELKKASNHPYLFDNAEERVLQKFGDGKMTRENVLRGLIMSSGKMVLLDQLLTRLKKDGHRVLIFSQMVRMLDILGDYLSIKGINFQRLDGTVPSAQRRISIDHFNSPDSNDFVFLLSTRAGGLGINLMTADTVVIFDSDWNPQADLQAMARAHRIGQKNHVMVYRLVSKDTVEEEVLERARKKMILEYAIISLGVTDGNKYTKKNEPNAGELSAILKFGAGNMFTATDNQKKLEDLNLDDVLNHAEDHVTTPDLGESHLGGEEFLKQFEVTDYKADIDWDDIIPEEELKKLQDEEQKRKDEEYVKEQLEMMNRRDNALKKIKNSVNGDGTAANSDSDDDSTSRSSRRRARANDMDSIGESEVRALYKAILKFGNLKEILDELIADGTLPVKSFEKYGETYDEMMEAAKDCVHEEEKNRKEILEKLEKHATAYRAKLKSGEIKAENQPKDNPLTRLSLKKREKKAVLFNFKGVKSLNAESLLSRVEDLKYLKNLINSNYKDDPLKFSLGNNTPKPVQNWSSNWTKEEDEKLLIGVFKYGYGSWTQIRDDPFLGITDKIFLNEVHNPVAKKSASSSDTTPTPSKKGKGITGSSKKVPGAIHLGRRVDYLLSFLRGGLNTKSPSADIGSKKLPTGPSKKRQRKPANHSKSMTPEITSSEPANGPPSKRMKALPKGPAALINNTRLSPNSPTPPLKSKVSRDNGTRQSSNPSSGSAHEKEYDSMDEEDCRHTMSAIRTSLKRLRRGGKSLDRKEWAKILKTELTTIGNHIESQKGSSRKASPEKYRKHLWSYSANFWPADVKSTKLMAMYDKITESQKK

Consider `Cc1c[nH]c(CN(C)C(=O)C2CC(=O)N(Cc3ccncc3)C2)n1` (stereo unspecified), for which the Percent Effect is -3.45% in assay [1]; 5.41% in assay [2]; -2.63% in [3]; -5.87% in assay [4]; -5.77% with Trypanosoma cruzi; -1.24% in assay [5]. In addition, the Percent Effect in assay [6] was 8.33%; in the assay filed under Homo sapiens, 0.971%; in [7], -1.07%; in assay [8] it was 1.24%; in [9], -4.02%.

Consider `Cc1cccc(C)c1OCCC(=O)N1CCC(c2nncn2C)CC1`, for which the Percent Effect in assay [1] was -6.09%; in assay [2], 23.4%; in assay [3], 3.3%; in [4] it was 8.75%; in the assay on Trypanosoma cruzi, 6.74%; in [5] it was -2.49%. Besides, the Percent Effect in assay [6] was 6.76%; in the assay filed under Homo sapiens it was 4.85%; in [7], 6.8%; in assay [8] it was 21.9%; in [9] it was -8.79%.

As for `Cc1ccsc1C(=O)NCCCn1nc2ccccn2c1=O`, the Percent Effect in assay [1] was -1.75%; in [2] it was 16.2%; in assay [3], -0.37%; in assay [4] it was -0.759%; with Trypanosoma cruzi, -3.99%; in [5], 1.66%. For the same compound, the Percent Effect in [6] was 9.52%; in the assay listed under Homo sapiens it was 20.9%; in [7], 5.94%; in [8] it was 18.3%; in assay [9], -8.98%.

Take `CCc1n[nH]c(C2CN(CC(=O)NCCc3ccsc3)CCO2)n1` (stereo unspecified): the Percent Effect in assay [1] was -2.71%; in [2], 5.48%; in [3], -4.4%; in assay [4], 11.2%; in the assay on Trypanosoma cruzi it was 5.09%; in assay [5], 4.09%. For the same compound, the Percent Effect in assay [6] is 1.42%; in the assay listed under Homo sapiens, 4.97%; in assay [7], 1.07%; in assay [8], 5%; in assay [9], -5.13%.

For `Cc1csc([C@@H]2C[C@@H]3CCN(Cc4cnn(C)c4)C[C@H]3O2)n1`, the Percent Effect was -5.44% in assay [1]; 2.6% in assay [2]; -0.433% in assay [3]; 1.83% in assay [4]; -0.0983% with Trypanosoma cruzi; -5.52% in assay [5]. The Percent Effect was 3.33% in assay [6]; -23.4% in the assay filed under Homo sapiens; 1.07% in assay [7]; 1.24% in assay [8]; -4% in [9].

`COC[C@H]1CCC[C@]12CN(CCc1ccccc1)CCO2`: the Percent Effect is 0.0327% in assay [1]; 12% in assay [2]; 1.6% in assay [3]; 2.89% in assay [4]; -5.5% in the assay with Trypanosoma cruzi; -8.28% in assay [5]. For the same compound, the Percent Effect was 19.8% in [6]; 4.65% in the assay listed under Homo sapiens; 1.06% in assay [7]; 2.56% in assay [8]; -6.74% in assay [9].

As for `O=C(CC1CC1)N1CCn2cc(Cn3cncn3)nc2C1`, the Percent Effect in assay [1] is -2.33%; in assay [2], 10.4%; in assay [3], 4.72%; in assay [4] it was 3.11%; in the assay with Trypanosoma cruzi it was -4.04%; in assay [5], -13.6%. Moreover, the Percent Effect in assay [6] was 10.8%; in the assay listed under Homo sapiens, 2.39%; in assay [7], 3.17%; in [8], 11.5%; in [9] it was -6.64%.

In the case of `CNS(=O)(=O)c1cc(C(=O)NC2CCOc3ccccc32)cc(C)c1C` (stereo unspecified), the Percent Effect in assay [1] was -6.38%; in assay [2], -2.63%; in assay [3], 13.9%; in assay [4], -3.37%; with Trypanosoma cruzi, -3.41%; in assay [5], -4.73%. The Percent Effect is 8.53% in [6]; -0.414% in the assay listed under Homo sapiens; 4.25% in assay [7]; 7.79% in [8]; 7.83% in [9].

Turning to `COc1ccc(OC)c(CCNC(=O)NC(C)Cn2ccnc2)c1` (stereo unspecified), the Percent Effect in [1] is -2.99%; in assay [2] it was 10.5%; in [3], -9.22%; in assay [4] it was -3.09%; in the assay on Trypanosoma cruzi, -9.77%; in assay [5], -6.13%. Also, the Percent Effect is 5.35% in assay [6]; 34.6% in the assay filed under Homo sapiens; -1.47% in assay [7]; 4.88% in assay [8]; -5.83% in [9].

`CCn1c(CN(C)C)nnc1C1CCN(c2ccnc(C)c2)CC1`: the Percent Effect is -0.496% in assay [1]; 6.94% in [2]; -2.58% in assay [3]; -2.36% in assay [4]; -1.85% with Trypanosoma cruzi; 2.65% in assay [5]. Further, the Percent Effect in [6] is 21.1%; in the assay filed under Homo sapiens it was -1.07%; in assay [7], 5.26%; in assay [8], 5.13%; in [9] it was -1.27%.

For `Cc1nc(C)c(CC(=O)Nc2ncc(C)s2)c(=O)[nH]1`, the Percent Effect is -0.904% in assay [1]; 13.2% in assay [2]; -1.41% in assay [3]; 14.1% in assay [4]; 1.5% in the assay with Trypanosoma cruzi; -1.53% in assay [5]. The Percent Effect in [6] is -2.51%; in the assay filed under Homo sapiens, -6.67%; in assay [7], 5.39%; in assay [8] it was 17.1%; in assay [9] it was -5.26%.
